Key:
Test in all cases: PBM binding z-score (relative to random genomic background probes); higher = stronger binding; sequences stand for … in GC…GCGATTGACAGCGTAGAATGAAGG
[1] = system: RARb homodimer (NR concentration 270 nM)
Procedure, shortened: (§1)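 Regression normalization was applied to scanned fluorescence from custom Agilent 4×180K protein-binding microarrays. Before scanning, arrays were incubated 1 h with ligand-free nuclear receptor dimers, and binding was detected with antibodies against each partner (one per run). Binding z-scores use the random background probes as reference.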

[2] = system: RARg:RXRa (NR concentration 270 nM, RXRa partner concentration 90 nM)
Procedure, shortened: as §1

[3] = system: RARg homodimer (NR concentration 270 nM)
Procedure, shortened: as §1

[4] = system: RXRa DBDmut IVT, anti-RXR (DBD mutation: RXRa K156A/R161A, NR concentration 90 nM)
Procedure, shortened: as §1

[5] = system: RXRa homodimer (NR concentration 180 nM)
Procedure, shortened: as §1

[6] = system: THRa:RXRa (NR concentration 90 nM, RXRa partner concentration 90 nM)
Procedure, shortened: as §1

[7] = system: THRa homodimer (NR concentration 90 nM)
Procedure, shortened: as §1

[8] = system: VDR homodimer (NR concentration 270 nM)
Procedure, shortened: as §1

| Sequence | PBM binding z-score [1] | PBM binding z-score [2] | PBM binding z-score [3] | PBM binding z-score [4] | PBM binding z-score [5] | PBM binding z-score [6] | PBM binding z-score [7] | PBM binding z-score [8] |
| --- | --- | --- | --- | --- | --- | --- | --- | --- |
| CCTACTGGCCCATCAGGTCATTGATATCAACGTT | 2.36 | 1.72 | 1.54 | 0.0636 | 1.13 | 3.29 | 3.04 | 1.9 |
| TCTTGTAGATCAACAGTAGGTTAAGAAAGATCGA | -0.123 | 0.314 | 0.0764 | 0.88 | 0.463 | 0.12 | -0.482 | -0.281 |
| CAAACTAGGTCACGAAAGGTCACAGTCGAATGAC | 6.08 | 7.72 | 8.69 | 2.05 | 7.64 | 5.11 | 3.05 | 2.77 |
| ACTAGCAGGGCAAGTTTGGGTCACTCAAACAAAG | 2.59 | 3.35 | 2.64 | 0.437 | 1.38 | 3.17 | 1.08 | 0.258 |
| ATCGAAAGGTCGACGAGGTGATTATACACCGTTT | 2.78 | 4.21 | 3.9 | 1.34 | 4.35 | 3.58 | 0.498 | 1.54 |
| ATCGAAAGGTCGTGAGGTGGGTATACAGAAAGGC | 2.93 | 4.59 | 3.86 | 1.52 | 5.16 | 2.6 | 0.377 | 1.38 |
| TGAATGAGGTTATAACATCAGGGAACGTTGCAAA | -0.0288 | 1.33 | 0.791 | 0.901 | 2.09 | 1.78 | -0.00143 | 0.537 |
| AGAATGAGGTTATTACGATCAGGGAATTGCGGTC | 1.07 | 1.35 | 1.1 | 2.37 | 2.06 | 2.44 | 0.982 | 1.6 |
| TCAGAAAGGTGAAGGTAACTCAGGTACGCAGTCG | 2.08 | 2.32 | 2.52 | 1.64 | 2.41 | 2.01 | 0.472 | 0.477 |
| GCGATTAGTTGAAAGGGCAACCGAATGATTCTCG | 1.82 | 1.14 | 1 | 0.582 | 1.27 | 0.405 | -0.273 | 0.184 |
| CTACCAAGGTGAACAAGGTTGTTGATTACTATTC | 1.02 | 0.783 | 0.877 | 0.73 | 0.747 | 2.05 | 0.944 | 0.267 |
| ATCGATAGGTCGAGGTGAGTATAGAGAAAGGGAA | 1.05 | 1.68 | 2.13 | -0.314 | 1.47 | 1.63 | 0.0105 | -0.206 |
| CAAACTAGGTCAAAAGTCAAAGTCGAGCCAACCA | 2.64 | 4.67 | 4.23 | 1.61 | 5.2 | 2.55 | 0.407 | 0.387 |
| TCATATAGGTAAACAGGTGAAATTCCGTAAGTTA | 0.605 | 0.589 | 0.48 | 1.58 | 1.07 | 0.752 | 0.651 | 0.614 |
| TCTTGTAGATCAGCAGGTTAAGAGAGCTGGCCAA | -0.156 | -0.1 | -0.407 | 0.292 | 0.367 | -0.0987 | -0.325 | -0.364 |
| TCTTGTAAATCAAGCAGGTTAAGAAAGCCTGAGT | 0.102 | 0.0304 | -0.176 | 0.73 | 0.26 | 0.147 | -0.571 | -0.0324 |
| TCTTGTAGATCAGCAGGAGGTTAAGAAAGATCGA | 0.33 | 0.611 | 0.176 | 0.327 | 0.81 | 0.885 | -0.878 | -0.496 |
| TTACCAAGGTGATGGTCGTTGATCCCTCTGTAGA | 0.0776 | -0.376 | -0.245 | -0.261 | 0.284 | 0.769 | 0.35 | -0.232 |
| CCTACTCGGCCAAAGGTCATTGATTCCAATGCTC | 4.75 | 6.07 | 5.2 | 1.7 | 6.26 | 3.41 | 1.46 | 2.63 |
| CCTGCTAGGTCAATGGTCACCTAAAGCAGCTCGC | 3.18 | 3.72 | 4.05 | 2.07 | 2.43 | 2.78 | 1.32 | 0.427 |
| CGTACTGGGCCAAAGGTCATTGATTCCAATGCTC | 4.66 | 5.89 | 4.65 | 1.3 | 6.26 | 3.6 | 0.976 | 2.28 |
| CGAACTAGGTCATTGACAGGACAGCGAATAGTAA | 2.86 | 4.65 | 4.4 | 2.19 | 2.44 | 2.9 | 0.784 | 1.31 |
| AGAATCAGGTTAAGATCAGGGAAACAGAATACAT | 0.909 | 0.705 | 0.926 | 0.172 | 0.786 | 1.45 | 0.772 | 0.415 |
| CAAACTAGGTAAAGGTCAAAGTCGGTTTGTGCCA | 4.92 | 6.24 | 5.71 | 2.3 | 6.98 | 3.87 | 1.05 | 2.8 |
| GAGACAGGGTCAAGGCCAGAGTACGCGTATTGAT | 3.45 | 5.32 | 5.34 | 1.95 | 6.25 | 3.52 | 1.06 | 1.98 |
| CGAACTAGGTCAATGACAGGACAGTGAATAGTAA | 2.71 | 4.32 | 4.46 | 1.49 | 2.17 | 2.62 | 0.35 | 0.409 |
| TTGAGTAGGTTACCAATGGGGCATTCAGCTTTCT | 1.02 | 1.46 | 0.739 | 0.192 | 0.569 | 0.168 | -0.426 | 0.0569 |
| ACAGACAGGTGAAGAAGGTAACTCAGGCTATCAT | 0.685 | 0.696 | 0.885 | -0.215 | 0.527 | 1.32 | 0.0297 | -0.131 |
| TGTACAGGGTCAAAGGCCAGAGTACGAATGTCGA | 3.31 | 5.52 | 4.74 | 2.86 | 6.85 | 3.43 | 0.326 | 2.65 |

From the supplement of paper PMC6555819
